# Reference: PubChem BioAssay AID2561 (National Center for Advancing Translational Sciences (NCATS), 2010)
# Records with an inconclusive call do not appear. A call without a number means that no potency is given here. The source made the active and inactive calls. Calls come from the whole dose curve; as a rule, active = well fitted inhibition curve with a large enough effect; inconclusive = small, poorly fitted or top-dose-only effect, or effect the other way; inactive = flat fitted curve, though single readings scatter.
# Target: Pyruvate kinase (Leishmania mexicana) (UniProt Q27686)
# Sequence (Q27686 whole entry, looked up): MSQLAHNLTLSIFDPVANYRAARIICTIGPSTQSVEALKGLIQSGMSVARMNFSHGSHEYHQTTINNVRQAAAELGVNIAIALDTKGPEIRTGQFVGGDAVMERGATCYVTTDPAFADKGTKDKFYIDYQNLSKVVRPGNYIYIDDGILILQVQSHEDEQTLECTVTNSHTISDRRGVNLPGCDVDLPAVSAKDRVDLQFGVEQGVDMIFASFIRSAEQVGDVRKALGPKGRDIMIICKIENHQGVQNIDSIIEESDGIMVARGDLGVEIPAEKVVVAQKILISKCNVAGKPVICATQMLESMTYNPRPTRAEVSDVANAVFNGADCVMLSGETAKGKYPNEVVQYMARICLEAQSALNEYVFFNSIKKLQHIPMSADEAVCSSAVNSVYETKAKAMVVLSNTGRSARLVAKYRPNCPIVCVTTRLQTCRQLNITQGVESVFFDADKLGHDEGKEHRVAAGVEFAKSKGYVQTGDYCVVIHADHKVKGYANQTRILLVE
# Assay: Confirmation Assay for Inhibitors of Leishmania Mexicana Pyruvate Kinase (LmPK): for Probe SAR
# Conditions: purified LmPK, ATP generation, Kinase-Glo luminescence; series mostly up to 57.5 µM
# Description: NIH Chemical Genomics Center [NCGC] Malcolm Walkinshaw, Hugh Morgan, Linda Gilmore University of Edinburgh, UK MLPCN Grant: 1 R03 MH085697-01 NCGC Assay Overview: Pyruvate kinase (L. Mexicana) (LmPK) enzyme was supplied as a highly purified (>95% pure) sulphate-free preparation from University of Edinburgh, UK and assayed for its ability to generate ATP from ADP using phosphoenolpyruvate (PEP) as a substrate. ATP generation was detected in a coupled reaction by luciferase-mediated luminescence, an ATP-dependent process. Pyruvate kinase substrates, PEP and ADP, were present in the assay at Km and approximately 10-fold below Km respectively. The enzyme was assayed at an intermediate level of activity to screen for both inhibitors and activators.
# NCGC Assay Protocol Summary: Three uL of enzyme mix (kept on ice) in assay buffer (50 mM Imidazole pH7.2, 50 mM KCl, 7 mM MgCl2, 0.01% Tween 20, 0.05% BSA) containing PEP (0.5 mM final concentration) and LmPK (0.1 nM final concentration) was dispensed into white solid bottom 1,536 well microtiter plates. 23 nL of compound were delivered by a pin tool and 1 uL of ADP mix in assay buffer (r.t; 0.1 mM final ADP concentration) was added. Plates were incubated at room temperature for 1 hour. Two uL of detection mix (Kinase-Glo, Promega; at 4 degree Celsius protected from light) was added and luminescence read by a ViewLux (Perkin Elmer) at 1 second exposure/plate. Data were normalized to the uninhibited and AC100 inhibition (no enzyme). To monitor activation, the first column contained a five-fold concentration of LmPK (0.5 nM).
# Potency is the fitted concentration of half-maximal effect.
row,Structure (SMILES),Potency
1,Cc1ccc(NS(=O)(=O)c2ccc3c(c2)CCC(=O)N3)cc1C,inactive
2,O=C1c2ccccc2C(=O)N1c1cccc2ncccc12,inactive
3,Nc1ccc2c(c1)C(=O)NS2(=O)=O,inactive
4,O=C1c2ccccc2C(=O)N1c1ccc(Cl)cc1,inactive
5,O=C1CCc2cc(S(=O)(=O)NCc3ccccc3)ccc2N1,inactive
6,O=C1CCc2cc(S(=O)(=O)Nc3ccc4ccccc4c3)ccc2N1,inactive
7,COc1ccc(N2C(=O)c3ccccc3C2=O)cc1,inactive
8,COC(=O)c1ccccc1S(=O)(=O)Nc1cc(=O)c2ccccc2[nH]1,inactive
9,COC(=O)c1ccc2c(c1)S(=O)(=O)N=C2Sc1cc(C)ccc1C,8.19 µM (active)
10,N#Cc1ccccc1OC1=NS(=O)(=O)c2ccccc21,5.8 µM (active)
11,CCOc1ccc2c(c1)C(=O)C(c1cc(=O)c3ccccc3[nH]1)C2=O (stereo not given),inactive
12,Cc1ccc(NS(=O)(=O)c2ccc3c(c2)CCC(=O)N3)cc1,inactive
13,O=S1(=O)N=C(Oc2ccc(-c3ccccc3)cc2)c2ccccc21,4.11 µM (active)
14,O=C1c2ccccc2C(=O)N1c1ccc(O)cc1,inactive
15,Cc1cc(C)c2ccc(C3C(=O)c4ccc(O)cc4C3=O)nc2c1 (stereo not given),inactive
16,O=S1(=O)N=C(Oc2ccc(C(F)(F)F)cc2)c2ccccc21,3.66 µM (active)
17,CCOc1ccc2[nH]c(C3C(=O)c4ccccc4C3=O)cc(=O)c2c1,inactive
18,COc1ccc(O)cc1,inactive
19,Cc1ccccc1Nc1c(-c2ccccc2)nc2cccc(C)n12,inactive
20,Nc1cc(S(=O)(=O)N2CCN(S(=O)(=O)c3ccc4c(c3)OCCO4)CC2)ccn1,inactive

row,Structure (SMILES),Potency
1,Cc1ccc(NS(=O)(=O)c2ccc3c(c2)oc(=O)n3C)cc1C,inactive
2,O=C1c2ccccc2C(=O)N1c1cccc2cccnc12,inactive
3,COc1cccc(Cn2ncc3c4sc(S(C)=O)cc4n(C)c3c2=O)c1 (stereo not given),inactive
4,Cc1cc(=O)oc2cc(SC3=NS(=O)(=O)c4ccccc43)ccc12,1.83 µM (active)
5,O=S1(=O)N=C(Oc2ccc3ccccc3c2)c2ccccc21,4.11 µM (active)
6,N#Cc1cccc(OC2=NS(=O)(=O)c3ccccc32)c1,4.61 µM (active)
7,Cc1ccc(NS(=O)(=O)c2cc3c(cc2N2CCCCC2)NC(=O)CC3)cc1C,inactive
8,COc1cccc2ccc(C3C(=O)c4ccccc4C3=O)nc12,inactive
9,O=S1(=O)N=C(Oc2ccccc2C(F)(F)F)c2ccccc21,6.51 µM (active)
10,Cc1ccc(Nc2c(-c3ccc(C)o3)nc3cccc(C)n23)cc1,inactive
11,Cc1ccc(NS(=O)(=O)c2ccc(N3CCCC3=O)cc2)cc1C,inactive
12,Cc1ccc2nc(-c3ccc(C)o3)c(Nc3ccccc3)n2c1,inactive
13,O=C1NS(=O)(=O)C(c2ccccc2)C1c1ccccc1 (stereo not given),inactive
14,COc1ccccc1N1C(=O)c2ccccc2C1=O,inactive
15,CC(=O)Nc1cccc(OC2=NS(=O)(=O)c3ccccc32)c1,2.06 µM (active)
16,Cc1ccc(NS(=O)(=O)c2ccc(-c3ccccc3)cc2)cc1C,inactive
17,Cc1ccc(-c2nc3cccc(C)n3c2Nc2ccc(F)cc2)o1,inactive
18,CSc1cc2c(s1)c1cnn(Cc3cccc(O)c3)c(=O)c1n2C,inactive
19,O=S(=O)(c1ccc2c(c1)OCCO2)N1CCN(S(=O)(=O)c2c(F)cccc2F)CC1,inactive
20,O=C1NS(=O)(=O)c2cc(Cl)ccc21,inactive
